Test results from PubChem BioAssay AID463173 (ICCB-Longwood Screening Facility, Harvard Medical School, 2010).
The whole screen tested about 52,000 compounds, of which about 4,300 (8.3%) were called active. Cut-off read from the data, not from the text of the source: active = survival mostly below about 52% (no sharp cut-off); inactive = mostly above about 56%. Many of the other results were omitted from the sample, so actives are more common in it than they were.

These compounds were tested on DeltatarO mutant (assay: S. aureus survival, RN4220 and DeltatarO strains – OD600, teichoic acid synthesis inhibitors, primary screen (AID 463173)). Details: S. aureus RN4220 wild type/DeltatarO growth, OD600, 18 h, active compounds read low, screened at 18.75 µg/mL (by protocol).

Row | SMILES | survival
1 | O=C(CSc1nccn1Cc1ccc(Cl)cc1)Nc1nc2ccccc2s1 | 32% (active)
2 | CC(C)(C)c1ccc(-c2nc3cc(NC(=O)c4cc5ccccc5o4)ccc3o2)cc1 | 71% (inactive)
3 | O=C(Nc1cc(C(F)(F)F)ccc1Cl)c1noc2c1CCCCC2 | 82% (inactive)
4 | CCCCCNS(=O)(=O)c1ccc(N2CCCCS2(=O)=O)cc1 | 77% (inactive)
5 | COc1ccc(NC(=O)CN2C(=O)CSc3ccc(S(=O)(=O)N(C)C)cc32)cc1Cl | 74% (inactive)
6 | Cc1c(Cl)cccc1-n1ncc(C(=O)NC2CCCC2)c1C1CCN(C(=O)OC(C)(C)C)CC1 | 102% (inactive)
7 | Cc1ccc(CNC(=O)COCc2cc(-c3ccc4c(c3)OCO4)on2)cc1 | 75% (inactive)
8 | Cc1nn(C(=O)c2cccc(Cl)c2)c(C)c1S(=O)(=O)N1CCOCC1 | 82% (inactive)
9 | CC1=NN(c2ccccc2)C(c2ccccc2)C1 (configuration not stated) | 101% (inactive)
10 | Cc1ccc(Cl)cc1NC(=O)Cn1nnc2sc3c(c2c1=O)CCC(C(C)(C)C)C3 (configuration not stated) | 58% (inactive)
11 | COc1cccc(COC(=O)c2nn(-c3ccccc3)nc2N)c1 | 15% (active)
12 | Cc1ccc(Cl)cc1N1CCN(c2nc3ccc(C(=O)c4ccccc4)cc3n3cnnc23)CC1 | -4% (active)
13 | COc1ccc(CNC(=O)c2ccc(-c3nc(CSc4ccc(C)cc4)c(C)o3)cc2)c(OC)c1 | 6% (active)
14 | COc1cccc(NC(=O)c2nn(-c3ccc(C)cc3)c(=O)n(C)c2=O)c1 | 124% (inactive)
15 | CCCCCOc1ccc(NC(=O)Cn2c(-c3cncs3)nc3ccccc32)cc1 | 86% (inactive)
16 | Cc1ccc(Cn2c(C(=O)O)c(CNCc3ccc(C)o3)c3ccc(C)cc32)cc1 | 52% (inactive)
17 | COc1ccccc1C(=O)Nc1ccc(-c2cc(C(F)(F)F)nn2-c2ccccc2)cc1 | 45% (inactive)
18 | O=C(CCn1cnc2onc(-c3ccc(F)cc3)c2c1=O)N1CCN(c2ccccc2F)CC1 | -4% (active)
19 | CC(CNC(=O)CCCn1c(=O)c2cccn2c2ccccc21)c1ccccc1 (configuration not stated) | 47% (inactive)
20 | Cc1ccc(CCNC(c2ccc(F)cc2)c2nnc(-c3ccccc3Cl)o2)cc1 (configuration not stated) | -8% (active)
21 | Cc1ccc2c(c1)CC(C)N2S(=O)(=O)c1nnc(NC(=O)CC(C)C)s1 (configuration not stated) | 59% (inactive)
22 | Oc1cc2ccsc2c2ccccc12 | 9% (active)
23 | Cc1nn(-c2ccc(N3CCCC3)nn2)c(C)c1CCC(=O)Nc1ccccc1 | 83% (inactive)

Row | SMILES | survival
24 | Cc1cc(C(F)(F)F)n2nc(C)cc2n1 | 68% (inactive)
25 | COc1ccc(N2CC(NC(=O)c3ccco3)CC2=O)cc1OC (configuration not stated) | 89% (inactive)
26 | CCOc1ccc(NC(=O)CSc2ncc3c(n2)-c2ccccc2N(Cc2ccccc2C)S3(=O)=O)cc1 | 91% (inactive)
27 | Cc1nc2nc(SCC(=O)Nc3ccccc3Cl)nn2c(C)c1Cc1ccccc1 | 20% (active)
28 | COC(=O)c1scc(-c2ccc(C)cc2)c1S(=O)(=O)N1CCN(c2ccc(F)cc2)CC1 | -4% (active)
29 | O=C(NCCCN1CCN(c2ccc(F)cc2)CC1)c1cc2c(s1)-c1ccccc1OC2 | 55% (active)
30 | CCCOc1ccc(Cn2c(=O)sc3ccccc32)cc1 | -1% (active)
31 | CC(C)c1ccc(C2=CC(c3cccc(Cl)c3)n3ncnc3N2)cc1 (configuration not stated) | -1% (active)
32 | CC(=O)c1cccc(NC(=O)CCc2c(C)nc3c(-c4ccc(F)cc4)c(C)nn3c2C)c1 | 76% (inactive)
33 | Cc1ccc(NC(=O)n2ncc3c(C)cccc32)c(C)c1 | 85% (inactive)
34 | CN(C)S(=O)(=O)c1ccc(S(=O)(=O)N(CC(=O)Nc2ccccc2)C2CC2)cc1 | 94% (inactive)
35 | CCn1c(=O)cc(SCC(=O)Nc2ccc(C)c(F)c2)c2ccccc21 | 89% (inactive)
36 | O=c1c2ccccc2n(Cc2c(F)cccc2Cl)c(=O)n1CCc1ccccc1 | 85% (inactive)
37 | CCCCc1ccc(-n2nc3ccc(NC(=O)c4cc5ccccc5o4)cc3n2)cc1 | 72% (inactive)
38 | Cc1cc(NC(=O)C2CCN(S(=O)(=O)c3ccc(Br)s3)CC2)ccc1Br | 79% (inactive)
39 | COCCCN1C(=O)c2ccccc2CC1(C)C(=O)NC1CCCCC1 (configuration not stated) | 97% (inactive)
40 | Cc1oc(-c2cccc(Br)c2)nc1CSc1nc2ncccc2[nH]1 | 78% (inactive)
41 | CC(C)(C)c1ccc(C(=O)N2CCN(CCc3ccccn3)CC2)cc1 | 45% (inactive)
42 | CCOC(=O)c1cccc(NC(=O)Nc2ccc3c(c2)N(C)C(=O)c2ccccc2S3)c1 | 92% (inactive)
43 | COC(=O)c1ccc(NC(=O)NC(C)c2c(-n3cccc3)sc(C)c2C)cc1 (configuration not stated) | 52% (inactive)
44 | Fc1ccccc1N1CCN(c2ncnc3onc(-c4cccc(Cl)c4)c23)CC1 | 53% (inactive)
45 | COc1ccc(/C=C(/C#N)c2nc(-c3ccc(-c4ccccc4)cc3)cs2)cc1 | 73% (inactive)
46 | COc1ccc(Nc2cc(C)c3cc(NC(=O)c4cc(OC)cc(OC)c4)ccc3n2)cc1 | 94% (inactive)

Row | SMILES | survival
47 | CCC(Oc1ccccc1-c1nnc(-c2ccccc2)o1)C(=O)Nc1ccc(C(C)=O)cc1 (configuration not stated) | 112% (inactive)
48 | CCN(CC)N=Nc1ccc(S(=O)(=O)N2CCSC2C(=O)O)cc1 (configuration not stated) | 103% (inactive)
49 | CCOc1ccccc1NC(=O)c1ccc2c(Cl)c3c(nc2c1)CCC3 | 82% (inactive)
50 | Cc1ccc(-c2nc3nc(C)cc(N4CCN(c5cccc(C)c5C)CC4)n3n2)cc1 | 128% (inactive)
51 | Cc1ccc(-n2nc(C)c3c(C(=O)Nc4ccc(Br)c(C)c4)cc(C)nc32)cc1 | 101% (inactive)
52 | CCCCOc1ccccc1C(=O)Nc1onc2c1CCCC2 | 55% (inactive)
53 | COc1ccc(C2=NN(C(=O)CCC(=O)O)C(c3ccccc3F)C2)cc1OC (configuration not stated) | 89% (inactive)
54 | CCOC(=O)c1c(C)n(-c2ccccc2)c2ccc(OC(=O)COc3ccccc3)cc12 | 70% (inactive)
55 | COc1ccc(Cl)cc1NC(=O)CSc1nc(-c2cccs2)cc(C(F)(F)F)n1 | 35% (active)
56 | O=C(OCCN1CCOCC1)c1ccccc1 | 88% (inactive)
57 | O=S(=O)(Nc1ccc2nc(-c3ccc(F)cc3)oc2c1)c1ccccc1 | 32% (active)
58 | O=C(Nc1nnc(S(=O)(=O)N2CCOCC2)s1)c1ccccc1Cl | 79% (inactive)
59 | CCOc1ccc(-n2nc(CO)c(C(=O)NCC(c3ccccc3)c3ccccc3)n2)cc1 | 48% (inactive)
60 | C#CCN1CCc2cc(OC)c(OC)cc2C1C (configuration not stated) | 101% (inactive)
61 | Fc1ccc(N2CCN(c3ncnc4[nH]ncc34)CC2)cc1 | 95% (inactive)
62 | Cc1ccc(CNC(=O)c2c(Nc3ccccc3C)sc(C(=O)c3ccc(F)cc3)c2N)cc1 | 20% (active)
63 | N#CC1=C(N)C(C#N)(C#N)C(c2ccccc2)C2CCCC=C12 (configuration not stated) | 97% (inactive)
64 | Cc1cc(Nc2cccc(C(F)(F)F)c2)nc2ccc(NC(=O)Cc3ccc(Cl)cc3)cc12 | 101% (inactive)
65 | COCCNC(=O)c1ccc(-c2nc(CS(=O)(=O)c3ccccc3)c(C)o2)cc1 | 119% (inactive)
66 | CCOC(=O)C1CCN(C(=O)CSc2c3c(nc4ccc(Cl)cc24)CCCC3)CC1 | 39% (active)
67 | CCN(C(=O)CSc1nc2ccccc2nc1Cc1ccc(F)cc1)c1cccc(C)c1 | 86% (inactive)
68 | O=C(O)c1ccccc1C(=O)N1CCC(C(=O)c2ccccc2)CC1 | 104% (inactive)
69 | CCc1ccc(CN(Cc2ccco2)C(=O)COc2ccc(Cl)cc2C)cc1 | 55% (inactive)

Row | SMILES | survival
70 | CCC(C(=O)Nc1cc(F)ccc1F)n1nc(C)c2c(C)n(-c3ccc(C)cc3)nc2c1=O (configuration not stated) | 87% (inactive)
71 | Cc1ccc(C2c3c(-c4ccccc4O)n[nH]c3C(=O)N2CCCO)cc1 (configuration not stated) | 58% (inactive)
72 | COc1cc(C(=O)N(Cc2ccc(C(C)C)cc2)C2CCS(=O)(=O)C2)cc(OC)c1OC (configuration not stated) | 46% (active)
73 | COC(=O)CN1C(C(=O)c2ccccc2)=C(OC(=O)c2ccccc2)c2ccccc2S1(=O)=O | 49% (inactive)
74 | Cc1cc(C)cc(Nc2ncnc3onc(-c4ccc(F)cc4)c23)c1 | 84% (inactive)
75 | COC(=O)N1N=C(c2ccccc2)CC1(O)C(F)(F)F (configuration not stated) | 85% (inactive)
76 | CCOc1ccccc1Nc1ncnc2c1cnn2-c1ccc(C)cc1 | 87% (inactive)
77 | CCn1c(CN2CCC(C)CC2)nc2cc(NC(=O)c3ccc([N+](=O)[O-])cc3)ccc21 | 86% (inactive)
78 | CCc1ccc(NC(=O)Cn2c(-c3cncs3)nc3ccccc32)cc1 | 59% (inactive)
79 | Cc1ccc2c(=O)cc(C(=O)Nc3ccc(S(=O)(=O)Nc4ncccn4)cc3)oc2c1C | 76% (inactive)
80 | CCCOc1ccc(-c2nc(N3CCCCC3)c3ccccc3n2)cc1 | -2% (active)
81 | CC(=O)Nc1ccc(C(=O)NCCN2CCOCC2)cc1 | 96% (inactive)
82 | COc1cc(C(=O)Nc2cc(C)ccc2OCc2cc(=O)n3c(C)csc3n2)cc(OC)c1OC | 58% (inactive)
83 | CCN1CCN(c2ncc3c(n2)CCN(Cc2cc(Br)cs2)C3)CC1 | 6% (active)
84 | O=C(CSc1nc(-c2ccco2)cc(C(F)(F)F)n1)N1CCCC1 | 79% (inactive)
85 | CCCN(C(=O)c1cn(CC(C)C)c(=O)c2cc(OC)c(OC)cc12)c1cccc(C)c1 | 152% (inactive)
86 | CCOc1ccc(CNC(=O)Cc2ccc(NC(=O)N3CCCCc4ccccc43)cc2)cc1OC | 85% (inactive)
87 | CC(C)Cn1c(-c2ccc(S(=O)(=O)N3CCCC3)cc2)csc1=Nc1ccccc1 | 58% (inactive)
88 | COc1ccc(NC(=O)CSc2ncc(-c3ccc(Cl)cc3)[nH]2)cc1OC | 78% (inactive)
89 | COc1cccc(Cn2c(=O)n(CC3CCC(C(=O)N4CCOCC4)CC3)c(=O)c3sccc32)c1 (configuration not stated) | 124% (inactive)
90 | Cc1cc(C)cc(NC(=O)C2CCCN(S(=O)(=O)c3cccc4nsnc34)C2)c1 (configuration not stated) | 105% (inactive)
91 | Cc1ccc(Sc2c(C)nn(C(C)(C)C)c2OC(=O)C(C)(C)C)cc1 | -10% (active)
92 | CN1CCN(C(=O)c2cnn(-c3cccc(Cl)c3)c2C2CCN(C(=O)OC(C)(C)C)CC2)CC1 | 95% (inactive)
